PubChem BioAssay (Tox21)
Records with an inconclusive call do not appear. Activity calls are given as the source filed them. Unless noted, the call rests on the fitted dose curve; in most records, active means well fitted curve in the direction sought with a large enough effect in the repeat runs; inconclusive means weak or mixed curves; inactive means no such curve, though single readings can be large; an effect the other way counts as inactive or inconclusive.

Experiments:
[1] = qHTS assay to identify small molecule agonists of the sonic hedgehog signaling (Shh) pathway (AID 1259368; calls by dose curve;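 further: NIH/3T3-derived 3T3Gli1-Luc cells carrying a stable Gli1-driven firefly luciferase reporter; series mostly up to about 92 µM; nearly all actives have a fitted effect of over 15% in size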)
Summary of the method: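 3T3Gli1-Luc (NIH/3T3 clone, stable Gli1-Luc); 4 hr pre-incubation, then cpd in DMSO 24 hr, 37 C/5% CO2; luciferase reagent 30 min RT; luminescence.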

[2] = qHTS assay to identify small molecule agonists of the androgen receptor (AR) signaling pathway in the presence of an antagonist - cell viability counter screen (AID 1259379);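 further: MDA-kb2 human breast cancer cells carrying an MMTV luciferase reporter; series mostly up to about 92 µM; nearly all actives have a fitted effect of over 25% in size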
Summary of the method: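 Cells: MDA-kb2 (MMTV-luc, AR and GR elements), 3,000/well, 5 hr settle. Added: nilutamide 3.0uM final, then compounds (15 conc.). Incubation: 16 hr, 37C, no CO2. Read-out: CellTiter-Fluor, 1 hr, fluorescence.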

[3] = qHTS assay to identify small molecule agonists of the estrogen receptor beta (ER-beta) signaling pathway - cell viability counter screen (AID 1259380); further: nearly all actives have a fitted effect of over 30% in size
Summary of the method: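 HEK293T ER-beta-UAS-bla; 2% CS-FBS; 6 hr pre-plate, 16 hr cpd at 37C/5% CO2; LiveBLAzer read first, then CellTiter-Glo 30 min RT, luminescence.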

[4] = qHTS assay to identify small molecule antagonists of the estrogen receptor beta (ER-beta) signaling pathway - cell viability counter screen (AID 1259382); further: series mostly up to about 92 µM; nearly all actives have a fitted effect of over 55% in size
Summary of the method: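 Cells: ER-beta-UAS-bla HEK293T, 2,000/well, 2% CS-FBS, 6 hr settle. Cpd + E2 (1nM final), 16 hr, 37C/5% CO2. Bla FRET substrate 2 hr RT, then CellTiter-Glo 30 min RT, luminescence.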

[5] = biological target: Estrogen receptor (Homo sapiens) (UniProt P03372); experiment: qHTS assay to identify small molecule agonists of the estrogen receptor alpha (ER-alpha) signaling pathway in the presence of an antagonist (AID 1259383; calls by dose curve; further: top concentration of the series differs between compounds; nearly all actives have a fitted effect of over 15% in size)
Sequence of Estrogen receptor (Homo sapiens) (P03372 whole entry, looked up): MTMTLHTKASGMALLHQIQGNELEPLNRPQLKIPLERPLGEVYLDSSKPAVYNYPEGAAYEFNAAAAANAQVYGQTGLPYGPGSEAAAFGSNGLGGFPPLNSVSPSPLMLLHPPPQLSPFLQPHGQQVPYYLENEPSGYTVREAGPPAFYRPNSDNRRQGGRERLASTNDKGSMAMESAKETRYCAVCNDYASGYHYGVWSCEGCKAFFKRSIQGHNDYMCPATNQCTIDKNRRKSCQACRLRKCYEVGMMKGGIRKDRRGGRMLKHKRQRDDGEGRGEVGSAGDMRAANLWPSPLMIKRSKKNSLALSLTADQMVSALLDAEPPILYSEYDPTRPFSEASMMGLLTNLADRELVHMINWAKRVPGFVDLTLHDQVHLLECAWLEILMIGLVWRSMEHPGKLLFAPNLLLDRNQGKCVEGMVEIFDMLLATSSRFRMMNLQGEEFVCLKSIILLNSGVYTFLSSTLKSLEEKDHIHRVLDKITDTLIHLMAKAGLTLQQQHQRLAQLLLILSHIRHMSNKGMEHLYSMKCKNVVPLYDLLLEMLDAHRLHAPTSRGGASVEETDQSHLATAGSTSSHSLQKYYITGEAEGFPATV
Summary of the method: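 VM7Luc4E2, endog. ER-alpha + 4×ERE-luc; charcoal-stripped FBS, phenol red-free, 5 d; 24hr plating; +10.0nM ICI-182,780 (final); cpds 15 conc, 22hr, 37C/5% CO2; ONE-Glo luminescence.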

[6] = biological target: Thyrotropin receptor (Homo sapiens) (UniProt P16473); experiment: qHTS assay to identify small molecule antagonists of the thyroid stimulating hormone receptor (TSHR) signaling pathway (AID 1259385; calls by dose curve; further: nearly all actives have a fitted effect of over 20% in size)
Sequence of Thyrotropin receptor (Homo sapiens) (P16473 whole entry, looked up): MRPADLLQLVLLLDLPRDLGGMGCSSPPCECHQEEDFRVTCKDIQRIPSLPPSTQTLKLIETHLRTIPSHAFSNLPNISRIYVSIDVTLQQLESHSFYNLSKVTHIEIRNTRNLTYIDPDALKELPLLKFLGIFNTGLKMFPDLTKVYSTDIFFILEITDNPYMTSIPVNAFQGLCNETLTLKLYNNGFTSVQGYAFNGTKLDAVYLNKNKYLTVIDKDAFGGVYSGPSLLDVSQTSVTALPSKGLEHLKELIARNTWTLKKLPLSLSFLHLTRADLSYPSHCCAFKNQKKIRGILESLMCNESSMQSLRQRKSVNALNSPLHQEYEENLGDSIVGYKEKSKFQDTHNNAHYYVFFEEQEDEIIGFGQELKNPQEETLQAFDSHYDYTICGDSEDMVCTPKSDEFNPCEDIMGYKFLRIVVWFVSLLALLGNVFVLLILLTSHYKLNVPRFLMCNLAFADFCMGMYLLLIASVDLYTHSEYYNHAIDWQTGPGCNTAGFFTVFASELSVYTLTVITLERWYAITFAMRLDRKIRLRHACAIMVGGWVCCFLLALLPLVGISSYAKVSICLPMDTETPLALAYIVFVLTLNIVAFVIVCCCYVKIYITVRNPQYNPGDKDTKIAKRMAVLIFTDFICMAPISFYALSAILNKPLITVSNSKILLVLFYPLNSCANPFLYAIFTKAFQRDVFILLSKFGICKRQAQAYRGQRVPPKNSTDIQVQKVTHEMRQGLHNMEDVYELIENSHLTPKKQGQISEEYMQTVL
Summary of the method: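 TSHR-HEK293 cells (800/well) plated 18 h, then compounds with Ro20-1724 and TSH at 1.5 ng/mL final, 30 min at room temperature. cAMP quantified by HTRF (cAMP-d2/anti-cAMP-cryptate, 1 h); 15 concentrations in triplicate.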

[7] = qHTS assay to identify small molecule agonists of the estrogen receptor alpha (ER-alpha) signaling pathway in the presence of an antagonist - cell viability counter screen (AID 1259386);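 further: series mostly up to about 92 µM; cells exposed to compounds for 22 h at 37 °C before the viability read; nearly all actives have a fitted effect of over 30% in size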
Summary of the method: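 VM7Luc4E2, stripped-serum pre-culture 5 d; 24hr plating; +ICI-182,780 10.0nM final; cpds 15 conc, 22hr, 37C/5% CO2; CellTiter-Fluor added at 21hr, fluorescence 1hr later.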

[8] = biological target: Progesterone receptor (Homo sapiens) (UniProt P06401); experiment: qHTS assay to identify small molecule agonists of the progesterone receptor (PR) signaling pathway (AID 1346784; calls by dose curve; further: nearly all actives have a fitted effect of over 30% in size)
Sequence of Progesterone receptor (Homo sapiens) (P06401 whole entry, looked up): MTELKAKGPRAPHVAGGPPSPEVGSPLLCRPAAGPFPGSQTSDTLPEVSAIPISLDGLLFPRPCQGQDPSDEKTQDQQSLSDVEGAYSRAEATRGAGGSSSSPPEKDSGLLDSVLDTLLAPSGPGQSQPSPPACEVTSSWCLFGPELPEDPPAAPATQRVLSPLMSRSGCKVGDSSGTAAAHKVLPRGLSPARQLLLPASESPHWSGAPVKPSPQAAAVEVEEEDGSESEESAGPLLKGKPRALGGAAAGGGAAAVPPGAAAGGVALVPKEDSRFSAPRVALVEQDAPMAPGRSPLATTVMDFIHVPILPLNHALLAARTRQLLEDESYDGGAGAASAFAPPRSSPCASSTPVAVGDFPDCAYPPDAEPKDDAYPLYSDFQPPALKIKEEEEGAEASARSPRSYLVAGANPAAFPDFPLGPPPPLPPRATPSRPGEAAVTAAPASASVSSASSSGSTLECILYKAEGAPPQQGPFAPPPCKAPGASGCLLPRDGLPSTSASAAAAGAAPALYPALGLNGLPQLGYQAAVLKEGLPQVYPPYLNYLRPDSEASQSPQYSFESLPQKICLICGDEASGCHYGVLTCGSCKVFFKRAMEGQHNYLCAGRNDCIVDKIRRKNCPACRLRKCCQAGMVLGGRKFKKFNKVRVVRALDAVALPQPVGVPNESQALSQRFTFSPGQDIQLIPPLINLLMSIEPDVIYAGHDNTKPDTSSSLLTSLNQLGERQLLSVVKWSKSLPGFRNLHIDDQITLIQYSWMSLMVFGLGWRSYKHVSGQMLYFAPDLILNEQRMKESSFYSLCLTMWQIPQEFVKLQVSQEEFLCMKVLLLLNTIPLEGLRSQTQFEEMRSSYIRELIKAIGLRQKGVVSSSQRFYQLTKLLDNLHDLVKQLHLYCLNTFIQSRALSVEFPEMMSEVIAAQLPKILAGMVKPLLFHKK
Summary of the method: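 Using charcoal-stripped serum (2%) to limit endogenous steroids, PR-UAS-bla HEK 293T cells received compounds for 16 hr at 37C after 6 hr plating; beta-lactamase FRET fluorescence was recorded following 2 hr substrate loading at room temperature.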

[9] = biological target: Progesterone receptor (Homo sapiens) (UniProt P06401); experiment: qHTS assay to identify small molecule antagonists of the progesterone receptor (PR) signaling pathway (AID 1346795; active means well fitted inhibition curve with a large enough effect in the signal ratio in the repeat runs, not every such curve was filed as active; the % refers to the signal ratio)
Summary of the method: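 Inhibition of R5020-induced (1 nM final) beta-lactamase reporter signal in PR-UAS-bla HEK293T cells was scored by FRET fluorescence after overnight (16 hr) compound treatment.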

[10] = qHTS assay to identify small molecule antagonists of the progesterone receptor (PR) signaling pathway - cell viability counter screen (AID 1346798); further: series mostly up to about 92 µM; nearly all actives have a fitted effect of over 50% in size
Summary of the method: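 ATP content as viability readout: CellTiter-Glo luminescence, 30 min room temperature, in PR-UAS-bla HEK293T cells after 16 hr compound/R5020 treatment at 37C and 5% CO2.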

[11] = qHTS assay to identify small molecule agonists of the progesterone receptor (PR) signaling pathway - cell viability counter screen (AID 1346799; calls by dose curve; further: nearly all actives have a fitted effect of over 45% in size)
Summary of the method: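 Cytotoxicity in PR-bla HEK293T cells: 16 h compound, 37C; CellTiter-Glo added post-FRET read; luminescence after 30 min RT.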

[12] = qHTS assay to identify small molecule antagonists of the TGF-beta/Smad signaling pathway - cell viability counter screen (AID 1346824); further: nearly all actives have a fitted effect of over 50% in size
Summary of the method: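 SBE-bla HEK 293T cells, incubated overnight, then compound plus 0.25 ng/mL TGF-beta1 (stock added) for 5 hr at 37 C. Viability was read in the same wells by CellTiter-Glo luminescence after 30 min at room temperature.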

[13] = qHTS assay to identify small molecule agonists of the TGF-beta/Smad signaling pathway - cell viability counter screen (AID 1346829); further: top concentration of the series differs between compounds; nearly all actives have a fitted effect of over 45% in size
Summary of the method: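 CellTiter-Glo luminescence readout; SBE-bla HEK 293T cells, overnight plating, compound 5 hr at 37 C/5% CO2, then bla substrate 2 hr RT, then CellTiter-Glo 30 min RT.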

[14] = qHTS assay to identify small molecule agonists of the TGF-beta/Smad signaling pathway (AID 1346859; active means well fitted activation curve with a large enough effect in the signal ratio in the repeat runs, not every such curve was filed as active; the % refers to the signal ratio; further: series mostly up to about 77 µM)
Summary of the method: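 Stable Smad binding element-beta-lactamase HEK 293T cells; 5 hr compound exposure at 37 C under 5% CO2; 2 hr room-temperature substrate step; fluorescence excited at 405 nm, collected at 460 nm and 530 nm.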

[15] = biological target: Thyrotropin-releasing hormone receptor (Homo sapiens) (UniProt P34981); experiment: qHTS assay to identify small molecule antagonists of the thyrotropin-releasing hormone receptor (TRHR) signaling pathway (AID 1346877; active means well fitted inhibition curve with a large enough effect in the repeat runs, not every such curve was filed as active; further: series mostly up to about 51 µM)
Sequence of Thyrotropin-releasing hormone receptor (Homo sapiens) (P34981 whole entry, looked up): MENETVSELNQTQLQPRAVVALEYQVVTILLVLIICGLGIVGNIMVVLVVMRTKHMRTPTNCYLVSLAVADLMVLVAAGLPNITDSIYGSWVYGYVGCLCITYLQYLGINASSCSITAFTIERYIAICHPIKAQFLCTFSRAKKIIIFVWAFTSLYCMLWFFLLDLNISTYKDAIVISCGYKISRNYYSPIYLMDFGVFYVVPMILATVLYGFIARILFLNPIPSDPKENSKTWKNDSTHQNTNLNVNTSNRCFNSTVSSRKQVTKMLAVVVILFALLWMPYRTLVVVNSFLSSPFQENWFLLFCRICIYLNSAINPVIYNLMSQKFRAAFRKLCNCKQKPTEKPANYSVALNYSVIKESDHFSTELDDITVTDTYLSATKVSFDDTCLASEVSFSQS
Summary of the method: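 Intracellular calcium fluorescence, read kinetically every second over 3 min, reports TRH-evoked signalling in HEK293 cells carrying TRHR. Test compounds were added 5 min ahead of a 1 nM TRH challenge.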

[16] = biological target: Estrogen receptor beta (Homo sapiens) (UniProt Q92731); experiment: qHTS assay to identify small molecule agonists of the estrogen receptor beta (ER-beta) signaling pathway (AID 1259377; active means well fitted activation curve with a large enough effect in the signal ratio in the repeat runs, not every such curve was filed as active; the % refers to the signal ratio)
Sequence of Estrogen receptor beta (Homo sapiens) (Q92731 whole entry, looked up): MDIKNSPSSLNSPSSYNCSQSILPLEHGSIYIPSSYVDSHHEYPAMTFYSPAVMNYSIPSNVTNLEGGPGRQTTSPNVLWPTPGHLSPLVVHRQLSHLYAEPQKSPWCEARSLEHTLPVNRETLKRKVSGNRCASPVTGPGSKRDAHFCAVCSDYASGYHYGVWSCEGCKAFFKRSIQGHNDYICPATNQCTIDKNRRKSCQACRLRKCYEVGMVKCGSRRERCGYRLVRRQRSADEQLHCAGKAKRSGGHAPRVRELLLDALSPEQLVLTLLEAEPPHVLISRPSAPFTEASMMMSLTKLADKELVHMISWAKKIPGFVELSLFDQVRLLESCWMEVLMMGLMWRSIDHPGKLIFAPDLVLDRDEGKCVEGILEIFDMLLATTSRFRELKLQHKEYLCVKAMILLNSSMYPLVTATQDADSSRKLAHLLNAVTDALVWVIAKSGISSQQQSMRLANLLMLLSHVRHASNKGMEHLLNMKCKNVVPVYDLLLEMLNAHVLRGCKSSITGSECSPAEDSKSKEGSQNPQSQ
Summary of the method: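 In HEK293T cells bearing a UAS-beta-lactamase reporter under ER-beta control, DMSO-delivered compounds were incubated for 16 hr at 37C. Activity was detected as fluorescence 2 hours after LiveBLAzer B/G FRET substrate addition.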

[17] = biological target: Estrogen receptor beta (Homo sapiens) (UniProt Q92731); experiment: qHTS assay to identify small molecule antagonists of the estrogen receptor beta (ER-beta) signaling pathway (AID 1259378; active means well fitted inhibition curve with a large enough effect in the signal ratio in the repeat runs, not every such curve was filed as active; the % refers to the signal ratio)
Summary of the method: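 ER-beta-UAS-bla HEK293T cells in 2% charcoal-stripped FBS medium treated with compound plus 1nM final 17-beta-estradiol for 16 hr at 37C. Beta-lactamase reporter read by FRET substrate fluorescence after 2 hours at room temperature.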

[18] = qHTS assay to identify small molecule agonists or antagonists of the thyroid stimulating hormone receptor (TSHR) signaling pathway - wild type cell line counter screen (AID 1259384; calls by dose curve)
Summary of the method: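 Wild-type Hek293 cells, 800/well, 18 h at 37C, then compound with Ro20-1724 for 30 min RT. cAMP by HTRF (cAMP-d2/anti-cAMP cryptate), 1 h RT, fluorescence read. 15 concentrations, triplicates.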

[19] = biological target: Androgen receptor (Homo sapiens) (UniProt P10275); experiment: qHTS assay to identify small molecule agonists of the androgen receptor (AR) signaling pathway in the presence of an antagonist (AID 1259381; calls by dose curve; further: nearly all actives have a fitted effect of over 15% in size)
Sequence of Androgen receptor (Homo sapiens) (P10275 whole entry, looked up): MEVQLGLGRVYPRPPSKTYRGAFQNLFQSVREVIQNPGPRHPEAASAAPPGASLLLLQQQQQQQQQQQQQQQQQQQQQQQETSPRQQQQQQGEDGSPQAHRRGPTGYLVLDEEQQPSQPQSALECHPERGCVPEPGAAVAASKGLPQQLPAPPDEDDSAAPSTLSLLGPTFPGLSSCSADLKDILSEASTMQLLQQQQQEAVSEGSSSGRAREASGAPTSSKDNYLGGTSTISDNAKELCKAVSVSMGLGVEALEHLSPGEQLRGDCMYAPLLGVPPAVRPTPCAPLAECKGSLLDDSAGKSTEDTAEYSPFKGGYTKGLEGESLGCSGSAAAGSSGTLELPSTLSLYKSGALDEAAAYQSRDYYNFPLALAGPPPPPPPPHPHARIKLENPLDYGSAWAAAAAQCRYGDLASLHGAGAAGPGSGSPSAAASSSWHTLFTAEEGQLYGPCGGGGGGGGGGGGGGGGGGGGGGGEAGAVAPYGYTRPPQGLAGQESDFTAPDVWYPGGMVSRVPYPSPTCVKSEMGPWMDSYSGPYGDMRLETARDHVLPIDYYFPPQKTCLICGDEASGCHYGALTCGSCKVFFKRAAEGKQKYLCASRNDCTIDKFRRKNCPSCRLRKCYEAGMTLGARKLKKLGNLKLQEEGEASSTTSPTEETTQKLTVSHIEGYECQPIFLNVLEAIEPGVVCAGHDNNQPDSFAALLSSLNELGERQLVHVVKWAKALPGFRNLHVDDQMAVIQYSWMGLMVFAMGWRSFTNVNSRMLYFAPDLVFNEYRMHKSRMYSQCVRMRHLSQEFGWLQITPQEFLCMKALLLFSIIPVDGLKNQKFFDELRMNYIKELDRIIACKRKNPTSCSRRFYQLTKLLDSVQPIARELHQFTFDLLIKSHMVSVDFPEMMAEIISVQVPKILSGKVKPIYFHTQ
Summary of the method: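 MDA-kb2 cells, 3,000/well, rested 5hr at 37C/0% CO2 → nilutamide 3.0uM final or buffer → compounds, 15 conc. → 16hr at 37C → ONE-Glo, 30min RT → luminescence.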

Measured: Potency

CC(C)=CCl
not listed: [15] | [16] | [17] | [18] | [19]
inactive: all other assays above

CC(=O)CCC=C(C)C
not listed: [16] | [17] | [18] | [19]
inactive: all other assays above

Cc1ccc(C(C)C)c(O)c1
not listed: [2] | [6] | [18] | [19]
inactive: all other assays above

CCCCCCCCCCN
not listed: [5] | [15] | [19]
inactive: all other assays above

CCNc1ccccc1
not listed: [2] | [5] | [15] | [18]
inactive: all other assays above

O=C(O)Cn1c(=O)n(Cc2ccc(Br)cc2F)c(=O)c2ccc(Cl)cc21
not listed: [2]
inactive: all other assays above

CN(C)c1ccc(Cc2ccc(N(C)C)cc2)cc1
not listed: [5] | [11] | [19]
inactive: all other assays above

C=C(C)C(=O)OCC(C)C
not listed: [19]
inactive: all other assays above

CC(C)CC(=O)CC(C)CC(C)C (centres undefined)
not listed: [2] | [5] | [15]
inactive: all other assays above

CCCCCCCO
not listed: [18] | [19]
inactive: all other assays above

CC(C)OP(=O)(CP(=O)(OC(C)C)OC(C)C)OC(C)C
not listed: [2] | [6] | [15] | [18] | [19]
inactive: all other assays above

COc1ccc(N)c(C)c1
not listed: [2] | [15] | [19]
inactive: all other assays above

CCOCC(=O)O
not listed: [15] | [16] | [17] | [18] | [19]
inactive: all other assays above

CC(C)(C)c1cc(Cc2cc(C(C)(C)C)c(O)c(C(C)(C)C)c2)cc(C(C)(C)C)c1O
not listed: [15] | [18] | [19]
inactive: all other assays above

N#Cc1ccccc1
not listed: [2] | [5] | [19]
inactive: all other assays above

O=C(O)c1cc2ccccc2cc1O
not listed: [15] | [16] | [17]
inactive: all other assays above

Brc1ccc(Br)c(Br)c1
not listed: [2] | [15] | [16] | [18] | [19]
inactive: all other assays above

Nc1nc(N)nc(-c2ccccc2)n1
not listed: [2] | [15] | [19]
inactive: all other assays above

O=S(=O)(O)c1ccccc1
not listed: [5] | [15] | [16] | [17] | [18] | [19]
inactive: all other assays above

O=C(OCC1CCC2OC2C1)C1CCC2OC2C1 (centres undefined)
not listed: [7] | [15] | [16] | [17] | [19]
inactive: all other assays above

COc1ccc([N+](=O)[O-])cc1N
not listed: [6] | [7] | [15] | [18] | [19]
inactive: all other assays above

C[Si]1(C)O[Si](C)(C)O[Si](C)(C)O[Si](C)(C)O1
not listed: [2] | [18] | [19]
inactive: all other assays above
